Bioassay records (PubChem BioAssay)
Shn3 inh set2: Schnurri-3 reporter inhibition in Clone20 osteoblasts; Clone20 osteoblast Shn3 3'UTR firefly luciferase, 24 h; inhibition, % at 12.5 µM; 360,000 tested, 0.52% active;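 active = mean inhibition of at least 75% with every replicate also reaching 75%; inconclusive = mean inhibition at least 75% but some replicate below; inactive = mean inhibition below 75%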;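 note: 0% = median of neutral control wells and 100% = pilot-screen positive control compound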
Peg3 promoter: inhibitors of Peg3 promoter; inhibition, % at 20 µM; 360,000 tested, 1.7% active; HeLa PEG-Prom luciferase reporter, luminescence, overnight;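 active = inhibition of at least 50% at 20 µM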
CF NFkB block: blocks PAF-induced NF-kB reporter in cystic fibrosis cells; KKLEB NF-kB-GFP reporter, GFP fluorescence overnight; 360,000 tested, 0.86% active; inhibition, % at 5 µM; AID 588850;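 active = at least 50% inhibition at 5 µM, scaled per plate between neutral and stimulator controls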;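 note: PAF is a Pseudomonas aeruginosa culture filtrate used as stimulus; plate controls were PAF-stimulated DMSO wells for no effect and unstimulated DMSO wells for full effect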
HIF-2a inh: blocks HIF-2a reporter activity. 360,000 tested, 0.72% active. inhibition, % at 18.8 µM. 786-0 RCC cells HIF-2a reporter, luciferase luminescence, overnight. AID 624352;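 active = inhibition of the luminescence signal of 40% or more relative to plate controls, in a single-dose primary screen at 18.75 µM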
MITF TRPM1 inh: reduces MITF-dependent TRPM1 promoter luciferase signal; 330,000 tested, 0.83% active; SK-MEL-5 TRPM1 promoter luciferase, 24 h; inhibition, % at 12.5 µM;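 active = mean inhibition across replicates of 60% or more, whatever share of single replicates reaches that level; inconclusive = some that reach 60%, reason not given; inactive = mean inhibition across replicates below 60%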
KKLEB cytotox: counter-screen for CF NF-kB inhibitors: cytotoxicity | KKLEB CF airway cells viability, ATPlite luminescence, overnight; active compounds read low; cells stimulated with P. aeruginosa culture filtrate | activity change (cytotoxicity), % at 5 µM | 360,000 tested, 0.36% active | AID 602141;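 active = corrected activity change at or below -50% at 5 µM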
* = called active by the depositor; i = inactive; ? = inconclusive; . = no result given. Compounds with a hit are over-represented: about 2.7% of the library has one in this group of screens.

SMILES	Shn3 inh set2	Peg3 promoter	CF NFkB block	HIF-2a inh	MITF TRPM1 inh	KKLEB cytotox
CN1CCN(Cc2nc3ccccc3c(=O)n2Cc2nc(-c3ccc([N+](=O)[O-])cc3)cs2)CC1	-5	72*	-48	7	66*	-10
COc1ccc(-c2cc(C(=O)N3CCN(c4ccccc4O)CC3)c3ccccc3n2)cc1OC	11	16	16	-28	-8	-7
Cc1ccc(-c2cccc(-c3cc(=O)oc4ccc(C(C)(C)C)cc34)c2)cc1	3	11	35	2	-4	-8
O=C(/C=C/Nc1ccc(F)cc1F)c1cccs1	-6	12	-13	-7	12	-68*
O=Nc1c(O)c2ccccc2c2ccccc12	79	96*	89*	24	97*	-88*
COc1ccc(NC(=O)N2CCCCCC2)cc1OC	12	-11	11	-9	9	12
CCOC(=O)[C@@H]1[C@H]2COc3cc(OC)ccc3[C@H]2N2C(=O)N(c3ccc(C)cc3)C(=O)[C@]12C	-4	-12	-7	-10	-10	2
Cc1cc(C)c2c(NC(=O)CCl)nn(C)c2n1	-13	52*	17	10	4	-17
CS(=O)(=O)NNC(=O)c1sccc1OCc1ncc(C(F)(F)F)cc1Cl	13	6	-9	19	2	-10
Clc1cccc(CN2CCc3c([nH]c4ccccc34)C2)c1	1	60*	-10	28	9	-26
COC(CN(C(=O)CCl)C(C(=O)NC1CCCCC1)c1ccc(Cl)cc1)OC (configuration not stated)	-10	16	8	4	-3	-1
COc1ccc(Nc2cc(C)nc(NCc3ccccc3)n2)cc1	89*	8	15	-8	19	-12
COc1cc(C2c3cc4c(cc3OC(NNC(N)=O)C2C)OCO4)cc(OC)c1OC (configuration not stated)	-8	-19	51*	26	49	-29
Cc1ccc2cc(C#N)c(N3CCCN(C(=S)NCCCN(C)C)CC3)nc2c1	13	19	5	4	-10	-7
CCCc1[nH]nc2c1C(c1cn[nH]c1-c1ccc(F)cc1)C(C#N)=C(N)O2 (configuration not stated)	-1	28	29	22	61*	-7
CC(C)C(CCNC1CCN(C)CC1)c1ccc(Cl)cc1 (configuration not stated)	11	100*	16	23	90*	-23
O=c1onc(-c2ccccc2)n1Cc1ccc([N+](=O)[O-])cc1	-16	7	17	11	.	-5
N#C/C(=C\Nc1ccc2c(c1)OCCO2)c1nc(-c2ccccc2)cs1	-1	10	77*	-1	-17	-76*
Cc1cc(N/N=C/c2ccc(O)cc2O)nc(-c2ccccc2O)n1	20	67*	78*	-190	6	-2
CC(=O)OCC(=O)C1(O)CCC2C3CC(C)C4=CC(=O)C=CC4(C)C3(F)C(O)CC21C (configuration not stated)	-4	8	80*	18	-6	19
O=Nc1ccc(O)c2ncccc12	86*	76*	72*	-3	41	-51*
CCN(CC)CCNc1ccc(CO)c2sc3ccccc3c(=O)c12	2	58*	-58	43*	29	-4
CCN(CC)C(=O)C(c1ccccc1)S(=O)(=O)N1CCOCC1 (configuration not stated)	-20	0	30	-3	.	-14
CCOC(=O)Cn1ccc(NC(=O)COc2ccc(F)cc2F)n1	-5	-9	2	6	-6	2
Cc1cccc(NC(=O)CNC(=O)[C@H]2O[C@@H](n3ccc(N)nc3=O)[C@H](O)[C@@H]2O)c1C	-4	8	-20	12	.	1
SMILES	Shn3 inh set2	Peg3 promoter	CF NFkB block	HIF-2a inh	MITF TRPM1 inh	KKLEB cytotox
NC(N)=Nc1nc(-c2ccccc2)c2ccccc2n1	37	57*	-99	27	23	13
Cc1cc(NC(=O)c2ccccc2)nc2c1c(=O)oc1ccccc12	0	15	-45	-13	0	4
NC(CCc1ccccc1)c1csc(NC(=O)Nc2cccc(Cl)c2)n1 (configuration not stated)	-2	89*	28	14	.	-18
COc1ccc(-c2cc(-c3ccc(OC)cc3)c(C#N)c(SC)n2)cc1	-26	33	50*	10	4	-26
Clc1ccc(/C=C/c2nc3ccccc3[nH]2)cc1	0	-50	-14	-46	19	-74*
COc1ccccc1NC(=S)NC1CCCCC1	-3	-16	8	14	9	-4
O=C(NC1CCN(C(=O)Nc2cccc(Cl)c2)CC1)c1ccco1	-3	-7	-2	21	8	12
O=C(CCCCCCC(=O)Nc1ccccc1)NO	-261	-116	.	i	84*	.
O=C(CC1CCCC1)N1CCN(S(=O)(=O)c2ccccc2)CC1	1	2	7	11	2	-25
O=Cc1ccc(O)c2ncccc12	70	39	-2	9	63*	-4
O=C(Nc1cccc(-c2nc3ccccc3[nH]2)c1)c1cccc(NC(=O)c2ccco2)c1	42	104*	38	-51	87*	-59*
COC(=O)c1cccc(NC(=O)/C=C/c2ccc3c(c2)OCO3)c1	1	-140	-14	50*	4	-5
Cc1ccc(OCCSc2nc3ccccc3n2CC(=O)O)c(C(C)C)c1	-6	17	15	9	9	-5
Cc1ccc2c(cnn2C(=O)CCC(=O)N2CCCCC2)c1	-13	2	-21	-6	-3	0
Cn1c(=O)c([N+](=O)[O-])c(NCCCn2ccnc2)c2ccccc21	-4	8	3	23	2	5
CCCc1ccc(C2C3=C(CC(C)(C)CC3=O)NC3=C2C(=O)c2ccccc23)cc1 (configuration not stated)	50	56*	-1	-16	5	-10
NS(=O)(=O)c1ccc2c(c1)C(=NO)c1cc(S(N)(=O)=O)ccc1-2	19	6	9	22	12	-2
COc1ccccc1-c1nnc(SCC(=O)NC2CC2)n1C	-14	11	15	4	-5	-6
COc1cccc(F)c1C(=O)NC(=O)Nc1ccc2nc(C)oc2c1	-26	-25	-14	-23	-2	1
CCCCn1c(CN(C)Cc2ccccc2)nc2c1c(=O)n(C)c(=O)n2C	87*	16	-3	15	19	-10
COc1ccc(/C=C2\C(=O)ON=C2c2ccccc2)cc1OC	-49	38	-11	22	.	2
O=C(Nc1cccc(C(F)(F)F)c1)c1cccc2c(-c3cccnc3)coc12	12	6	-3	-6	.	-13
